Test results from PubChem BioAssay (Tox21).
Values joined by “and” are separate entries in the source; they are usually repeats but may differ in a detail not shown here. Equal values may be shown once. Active and inactive are the calls of the source. Where a call stands in place of a potency, no number is given. Unless noted, calls follow the shape of the dose curve; as a rule, active = well fitted curve in the direction sought with a large enough effect in the repeat runs; inconclusive = weak or mixed curves; inactive = no such curve, though single readings can be large; an effect the other way counts as inactive or inconclusive.

How the values were obtained:
[1] = qHTS assay to identify small molecule antagonists of the thyroid receptor (TR) signaling pathway - cell viability counter screen (AID 743064); also: nearly all actives have a fitted effect of over 50% in size; also: potency is read from the fitted curve at half-maximal effect
In short: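 In-well cytotoxicity read by CellTiter-Fluor (30 min, 37 C) following 23.5 h exposure of GH3 cells bearing a TRE-luciferase sensor. Compounds were added alongside 1 nM (final) T3 to drive TR transactivation.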

[2] = system: thyroid hormone receptor (rat, GH3 cells); assay: qHTS assay to identify small molecule agonists of the thyroid receptor (TR) signaling pathway (AID 743066; calls by dose curve)
[3] = target: Estrogen receptor (Homo sapiens) (UniProt P03372); assay: qHTS assay to identify small molecule antagonists of the estrogen receptor alpha (ER-alpha) signaling pathway (AID 743069; active = well fitted curve in the direction sought with a large enough effect in the signal ratio in the repeat runs, not every such curve was filed as active; inconclusive = weak or mixed curves, or effect the other way; inactive = no such curve, though single readings can be large or run the other way; the % refers to the signal ratio; also: potency is read from the fitted curve at half-maximal effect)
Estrogen receptor (Homo sapiens), sequence (P03372 whole entry, looked up): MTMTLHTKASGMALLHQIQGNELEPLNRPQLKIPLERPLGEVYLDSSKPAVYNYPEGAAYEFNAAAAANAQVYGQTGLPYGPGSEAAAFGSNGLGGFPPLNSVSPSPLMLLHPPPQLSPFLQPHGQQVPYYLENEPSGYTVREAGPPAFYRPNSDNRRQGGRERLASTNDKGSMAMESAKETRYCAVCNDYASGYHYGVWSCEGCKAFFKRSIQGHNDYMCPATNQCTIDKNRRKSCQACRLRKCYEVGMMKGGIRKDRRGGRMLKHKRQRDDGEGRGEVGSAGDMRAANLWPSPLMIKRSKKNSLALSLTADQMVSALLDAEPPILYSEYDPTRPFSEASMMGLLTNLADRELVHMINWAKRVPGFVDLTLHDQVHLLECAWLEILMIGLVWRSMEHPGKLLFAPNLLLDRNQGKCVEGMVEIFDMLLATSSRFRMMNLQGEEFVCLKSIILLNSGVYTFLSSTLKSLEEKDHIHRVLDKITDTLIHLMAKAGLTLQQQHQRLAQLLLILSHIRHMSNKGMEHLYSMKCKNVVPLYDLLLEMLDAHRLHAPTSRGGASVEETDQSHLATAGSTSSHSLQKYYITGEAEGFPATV
In short: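 Compound effects are measured against 17beta-estradiol stimulation in HEK293 cells with a UAS-controlled beta-lactamase reporter for ER-alpha. Exposure lasts 18 hr at 37C; LiveBLAzer B/G FRET substrate follows for 2 hr at room temperature.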

[4] = qHTS assay to identify small molecule antagonists of the estrogen receptor alpha (ER-alpha) signaling pathway - cell viability counter screen (AID 743074; calls by dose curve;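 also: HEK293 cells carrying ER-alpha-UAS-bla reporter stimulated with 17beta-estradiol; nearly all actives have a fitted effect of over 45% in size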; also: potency is read from the fitted curve at half-maximal effect)
[5] = target: Estrogen receptor (Homo sapiens) (UniProt P03372); assay: qHTS assay to identify small molecule agonists of the estrogen receptor alpha (ER-alpha) signaling pathway (AID 743075; calls by dose curve)
[6] = target: Estrogen receptor (Homo sapiens) (UniProt P03372); assay: qHTS assay to identify small molecule agonists of the estrogen receptor alpha (ER-alpha) signaling pathway using the BG1 cell line (AID 743079); also: nearly all actives have a fitted effect of over 20% in size; also: potency is read from the fitted curve at half-maximal effect
[7] = qHTS assay to identify small molecule antagonists of the estrogen receptor alpha (ER-alpha) signaling pathway using the BG1 cell line - cell viability counter screen (AID 743081);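 also: compound given together with 17beta-estradiol as the ER stimulus; nearly all actives have a fitted effect of over 45% in size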; also: potency is read from the fitted curve at half-maximal effect
[8] = qHTS assay to identify aromatase inhibitors - cell viability counter screen (AID 743084);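 also: cells stimulated with testosterone during compound exposure; nearly all actives have a fitted effect of over 55% in size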; also: potency is read from the fitted curve at half-maximal effect
[9] = target: Aryl hydrocarbon receptor (Homo sapiens) (UniProt P35869); assay: qHTS assay to identify small molecule that activate the aryl hydrocarbon receptor (AhR) signaling pathway (AID 743085); also: nearly all actives have a fitted effect of over 15% in size; also: potency is read from the fitted curve at half-maximal effect;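 as to activation: HG2L7.5c1 human HepG2 liver cells with stably integrated DRE-driven firefly reporter; series mostly up to about 70 µM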
Aryl hydrocarbon receptor (Homo sapiens), sequence (P35869 whole entry, looked up): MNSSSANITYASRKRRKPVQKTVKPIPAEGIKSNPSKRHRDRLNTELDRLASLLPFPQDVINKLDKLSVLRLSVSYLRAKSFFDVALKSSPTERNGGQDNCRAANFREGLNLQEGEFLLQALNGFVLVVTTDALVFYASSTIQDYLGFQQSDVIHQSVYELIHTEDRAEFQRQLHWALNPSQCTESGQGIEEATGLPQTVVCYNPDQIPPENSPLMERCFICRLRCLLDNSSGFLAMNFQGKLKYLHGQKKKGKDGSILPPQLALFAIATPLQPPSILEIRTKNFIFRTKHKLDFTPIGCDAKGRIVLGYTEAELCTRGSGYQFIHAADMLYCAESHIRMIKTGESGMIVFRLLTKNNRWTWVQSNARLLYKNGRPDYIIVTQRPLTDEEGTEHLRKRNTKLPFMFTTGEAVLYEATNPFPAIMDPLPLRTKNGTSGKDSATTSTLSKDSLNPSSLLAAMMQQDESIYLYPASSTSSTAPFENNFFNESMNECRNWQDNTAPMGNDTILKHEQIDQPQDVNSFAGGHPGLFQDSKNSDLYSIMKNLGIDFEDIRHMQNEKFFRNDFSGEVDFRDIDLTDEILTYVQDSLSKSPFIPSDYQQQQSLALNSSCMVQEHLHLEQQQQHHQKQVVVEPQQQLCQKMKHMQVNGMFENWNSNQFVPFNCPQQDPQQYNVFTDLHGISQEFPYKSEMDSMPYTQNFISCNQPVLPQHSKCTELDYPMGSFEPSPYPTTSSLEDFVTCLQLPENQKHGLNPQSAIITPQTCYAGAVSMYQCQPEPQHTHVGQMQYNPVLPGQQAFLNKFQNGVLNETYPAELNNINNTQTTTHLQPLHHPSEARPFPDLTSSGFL
In short: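 Luminescence (ONE-Glo) from a dioxin-responsive-element luciferase reporter in HG2L7.5c1 HepG2 cells after 24 hr compound exposure at 37C; viability measured by CellTiter-Fluor fluorescence beforehand.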

[10] = qHTS assay to identify small molecule that activate the aryl hydrocarbon receptor (AhR) signaling pathway - cell viability counter screen (AID 743086); also: nearly all actives have a fitted effect of over 45% in size; also: potency is read from the fitted curve at half-maximal effect
In short: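 Cytotoxicity counter screen: CellTiter-Fluor signal (30 min, 37 C) in 4000 HepG2 cells/well carrying the DRE-luciferase reporter, following 24 h compound exposure at 37 C.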

[11] = qHTS assay to identify small molecule antagonists of the peroxisome proliferator-activated receptor gamma (PPARg) signaling pathway - cell viability counter screen (AID 743194); also: nearly all actives have a fitted effect of over 55% in size; also: potency is read from the fitted curve at half-maximal effect
In short: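 Viability was measured as CellTiter-Glo luminescence in GeneBLAzer PPARg UAS-bla HEK293H cells. These cells had been exposed 17 h at 37 C to compounds together with rosiglitazone at 50 nM final, with the beta-lactamase readout taken in the same wells.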

[12] = qHTS assay for small molecule activators of the heat shock response signaling pathway (AID 743210; active = well fitted activation curve with a large enough effect in the signal ratio in the repeat runs, with a control signal flat, not every such curve was filed as active; inconclusive = weak or mixed curves; the % refers to the signal ratio; also: potency is read from the fitted curve at half-maximal effect;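 as to activation: HeLa cells with beta-lactamase reporter driven by heat shock elements; series mostly up to about 63 µM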)
In short: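 In HSE-bla HeLa cells, 5 h compound incubation (37 C) precedes addition of LiveBLAzer B/G substrate; after 2.5 h at room temperature, fluorescence intensity indicates reporter induction.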

[13] = qHTS assay to identify small molecule antagonists of the thyroid receptor (TR) signaling pathway (AID 743065); also: potency is read from the fitted curve at half-maximal effect; nearly all actives have a fitted effect of over 55% in size
In short: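 Antagonism measured as loss of luciferase signal in GH3 cells stably carrying a TRE-luciferase reporter, co-treated with compound and T3 (1 nM final) for 23.5 h at 37 C. Viability was read in the same well by CellTiter-Fluor.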

[14] = target: Aromatase (Homo sapiens) (UniProt P11511); assay: qHTS assay to identify aromatase inhibitors (AID 743083); also: nearly all actives have a fitted effect of over 55% in size; also: potency is read from the fitted curve at half-maximal effect
Aromatase (Homo sapiens), sequence (P11511 whole entry, looked up): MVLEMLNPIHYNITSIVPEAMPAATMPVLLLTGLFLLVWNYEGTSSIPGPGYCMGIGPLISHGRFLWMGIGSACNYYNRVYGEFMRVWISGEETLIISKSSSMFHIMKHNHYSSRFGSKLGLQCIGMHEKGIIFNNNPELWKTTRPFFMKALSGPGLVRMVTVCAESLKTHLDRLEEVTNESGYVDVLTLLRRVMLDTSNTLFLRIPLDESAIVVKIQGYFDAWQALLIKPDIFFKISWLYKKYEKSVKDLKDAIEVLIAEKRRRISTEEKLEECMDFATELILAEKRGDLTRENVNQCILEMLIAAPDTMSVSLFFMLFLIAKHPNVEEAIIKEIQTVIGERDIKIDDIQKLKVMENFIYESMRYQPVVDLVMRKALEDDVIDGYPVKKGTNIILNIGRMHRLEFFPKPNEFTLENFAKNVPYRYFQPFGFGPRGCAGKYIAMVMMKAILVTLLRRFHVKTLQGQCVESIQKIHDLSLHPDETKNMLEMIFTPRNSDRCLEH

[15] = target: Peroxisome proliferator-activated receptor gamma (Homo sapiens) (UniProt P37231); assay: qHTS assay to identify small molecule antagonists of the peroxisome proliferator-activated receptor gamma (PPARg) signaling pathway (AID 743191; calls by dose curve; also: nearly all actives have a fitted effect of over 30% in size; also: potency is read from the fitted curve at half-maximal effect)
Peroxisome proliferator-activated receptor gamma (Homo sapiens), sequence (P37231 whole entry, looked up): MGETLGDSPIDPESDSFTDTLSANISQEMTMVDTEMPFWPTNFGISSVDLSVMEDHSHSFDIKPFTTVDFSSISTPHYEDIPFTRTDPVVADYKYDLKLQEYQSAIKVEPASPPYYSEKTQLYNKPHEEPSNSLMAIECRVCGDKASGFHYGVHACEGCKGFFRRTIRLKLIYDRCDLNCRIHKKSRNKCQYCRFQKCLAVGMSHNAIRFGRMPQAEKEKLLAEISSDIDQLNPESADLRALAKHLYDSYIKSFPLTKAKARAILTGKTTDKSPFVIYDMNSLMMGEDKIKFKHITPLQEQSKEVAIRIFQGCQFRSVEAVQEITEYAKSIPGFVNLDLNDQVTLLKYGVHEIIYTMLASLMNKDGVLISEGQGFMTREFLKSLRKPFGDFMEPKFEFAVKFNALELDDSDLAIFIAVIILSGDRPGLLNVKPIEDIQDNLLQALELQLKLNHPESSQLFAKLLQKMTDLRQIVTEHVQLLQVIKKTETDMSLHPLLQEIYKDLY
In short: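 Beta-lactamase reporter under UAS control in HEK293H PPARg-bla cells; compound treatment 17 h at 37C. Read-out: fluorescence intensity after 1 h room-temperature incubation with LiveBLAzer B/G FRET substrate.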

[16] = qHTS assay for small molecule agonists of the antioxidant response element (ARE) signaling pathway - cell viability counter screen (AID 743203; calls by dose curve; also: nearly all actives have a fitted effect of over 55% in size; also: potency is read from the fitted curve at half-maximal effect)
In short: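 CellSensor ARE-bla HepG2 cells, 2,000 per well, rested 5 hrs at 37C/5% CO2, then exposed to compound in DMSO for 16 hrs; viability read as CellTiter-Glo luminescence after 30 min at room temperature, in the reporter wells.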

[17] = qHTS assay for small molecule activators of the heat shock response signaling pathway - cell viability counter screen (AID 743209); also: nearly all actives have a fitted effect of over 50% in size; also: potency is read from the fitted curve at half-maximal effect
In short: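 CellSensor HSE-bla HeLa cells, plated overnight at 37 C/5% CO2, were exposed to compounds in DMSO for 5 h at 37 C. Viability was then read in the same wells by CellTiter-Glo luminescence after 30 min at room temperature.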

[18] = target: Peroxisome proliferator-activated receptor gamma (Homo sapiens) (UniProt P37231); assay: qHTS assay to identify small molecule agonists of the peroxisome proliferator-activated receptor gamma (PPARg) signaling pathway (AID 743094; active = well fitted activation curve with a large enough effect in the signal ratio in the repeat runs, not every such curve was filed as active; inconclusive = weak or mixed curves, or effect the other way; inactive = no such curve, though single readings can be large or run the other way; the % refers to the signal ratio)
In short: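 GeneBLAzer PPARg UAS-bla HEK293H cells carrying a stably integrated beta-lactamase reporter were pre-incubated 5 h at 37C, then exposed to compounds in DMSO for 17 h at 37C; LiveBLAzer B/G FRET substrate was added for 1 h at room temperature and fluorescence read.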

[19] = qHTS assay for small molecule agonists of the antioxidant response element (ARE) signaling pathway (AID 743202; active = well fitted activation curve with a large enough effect in the signal ratio in the repeat runs, not every such curve was filed as active; inconclusive = weak or mixed curves, or effect the other way; inactive = no such curve, though single readings can be large or run the other way; the % refers to the signal ratio; also: potency is read from the fitted curve at half-maximal effect)
In short: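 An ARE-responsive beta-lactamase gene stably integrated in HepG2 cells serves as reporter. After 5 h plating and 16 h compound incubation at 37 C, fluorescence of the B/G FRET substrate was measured.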

[20] = qHTS assay to identify small molecule antagonists of the estrogen receptor alpha (ER-alpha) signaling pathway using the BG1 cell line (AID 743080; calls by dose curve;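 also: BG1 cells stimulated with 17beta-estradiol alongside compound; series mostly up to about 70 µM; nearly all actives have a fitted effect of over 25% in size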)
In short: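 BG1-Luc-4E2 cells (endogenous full-length ER-alpha, stable 4×ERE-luciferase) were starved 5 days in phenol-red-free medium with 10% charcoal-stripped FBS, plated 24 h, then given compound plus 17beta-estradiol for 21.5 h at 37 C; ONE-Glo luminescence read after 30 min.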

| Compound | Potency [1] | outcome [2] | Potency [3] | Potency [4] | Potency [5] | Potency [6] | Potency [7] | Potency [8] | Potency [9] | Potency [10] | Potency [11] | Potency [12] | Potency [13] | Potency [14] | Potency [15] | Potency [16] | Potency [17] | Potency [18] | Potency [19] | Potency [20] |
| --- | --- | --- | --- | --- | --- | --- | --- | --- | --- | --- | --- | --- | --- | --- | --- | --- | --- | --- | --- | --- |
| O=S(=O)(O)c1ccc(N=Nc2c(O)ccc3ccccc23)cc1 | 30.6 µM (active) | inactive | inactive | inactive | inactive | inactive | 27.3 µM (active) | 17.2 µM (active) | 27.3 µM (active) | 24.3 µM (active) | inactive | inactive | – | – | – | – | – | – | – | – |
| CCCCCCCCCCCCCCCC[N+](C)(C)CC | 5.96 µM (active) and 15.4 µM (active) | – | – | 19 µM (active) and 55.1 µM (active) | inactive | – | 54.6 µM (active) | 21.1 µM (active) and 48.7 µM (active) | inactive | 18.8 µM (active) and 48.7 µM (active) | 17.4 µM (active) and 26.6 µM (active) | – | 4.22 µM (active) and 6.13 µM (active) | 9.44 µM (active) and 8.66 µM (active) | 23.7 µM (active) | 54.6 µM (active) | 39 µM (active) and 23.7 µM (active) | – | – | – |
| CC(C)CCOC(=O)/C=C/c1ccccc1 | inactive | inactive | inactive | – | inactive | 24.4 µM (active) | inactive | inactive | inactive | inactive | inactive | inactive | – | inactive | – | inactive | – | – | – | – |
| O=C(Nc1ccc2c(O)c(N=Nc3ccc(N=Nc4ccc(S(=O)(=O)O)cc4)cc3)c(S(=O)(=O)O)cc2c1)c1ccccc1 | 30.6 µM (active) | inactive | inactive | inactive | inactive | – | 27.3 µM (active) | 8.63 µM (active) | inactive | 19.3 µM (active) | – | inactive | – | – | inactive | inactive | inactive | – | – | – |
| Cc1cc(C(C)(C)C)cc(C)c1CC1=NCCN1 | inactive | inactive | inactive | inactive | inactive | inactive | inactive | inactive | inactive | inactive | inactive | inactive | – | inactive | inactive | – | inactive | inactive | inactive | – |
| [Cu+] | inactive | inactive | inactive | inactive | inactive | – | inactive | – | – | inactive | inactive | – | – | – | – | inactive | inactive | – | – | – |
| O=[N+]([O-])c1ccc(O)cc1C(F)(F)F | 54.5 µM (active) | – | – | – | – | – | – | 68.6 µM (active) | inactive | 61.1 µM (active) | 38.9 µM (active) | inactive | 21.7 µM (active) | – | inactive | – | inactive | – | – | – |
| NC(=S)NC(N)=S | inactive | inactive | inactive | inactive | inactive | inactive | inactive | inactive | inactive | inactive | inactive | 34.7 µM (active) | – | inactive | inactive | inactive | – | – | inactive | inactive |
| OC[C@H]1O[C@H](O[C@H]2O[C@H](CO)[C@@H](O)[C@H](O)[C@H]2O)[C@H](O)[C@@H](O)[C@@H]1O | inactive | inactive | – | inactive | – | – | – | inactive | inactive | inactive | inactive | – | – | inactive | inactive | inactive | inactive | inactive | inactive | – |
| Cc1cc(C(C)(C)C)c(O)c(C)c1Cn1c(=O)n(Cc2c(C)cc(C(C)(C)C)c(O)c2C)c(=O)n(Cc2c(C)cc(C(C)(C)C)c(O)c2C)c1=O | inactive | inactive | 17.4 µM [inconclusive] (active) | inactive | inactive | inactive | inactive | inactive | inactive | inactive | inactive | – | – | – | – | inactive | – | – | inactive | – |
| CCCCC/C=C\C/C=C\CCCCCCCC(=O)O | inactive | inactive | inactive | inactive | inactive | inactive | inactive | inactive | inactive | inactive | inactive | – | – | inactive | – | inactive | 42.9 µM (active) | – | 61.1 µM (active) | – |
| CCOC(=O)c1ccc(C2CCC(NC[C@H](O)COc3ccc(O)c(NS(C)(=O)=O)c3)CC2)cc1 (some centres not stated) | 39.9 µM (active) | – | – | – | – | – | inactive | – | inactive | – | – | inactive | 28.3 µM (active) | – | inactive | 50.2 µM (active) | – | – | – | – |
| C[C@H]1NCc2cc(-c3ccc4c(=O)c(C(=O)O)cn(C5CC5)c4c3OC(F)F)ccc21 | inactive | inactive | inactive | – | inactive | inactive | inactive | inactive | inactive | inactive | inactive | – | – | inactive | – | inactive | – | inactive | inactive | inactive |
